Reference: PubChem BioAssay (NCI)
This is part of a sample that, as a whole, favours compounds with a hit. Of some 83,000 tested, about 20% had one in any assay.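 Plates (96-well) were seeded with cells, treated with compound at one concentration, and incubated for 48 hours before percent growth was determined.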 Values without a mark were called inactive. Activity calls are given as the source filed them. How the source made its calls: active means growth percent below 10; inactive means the rest.

Experiments:
Experiment in all cases: NCI-60 one-dose screen, 48 h (100 = growth as untreated, 0 = no growth, -100 = all killed)
Conditions in all cases: 10 µM unless noted
RPMI-8226 leukemia = tested on: RPMI-8226 leukemia
OVCAR-8 ovarian = tested on: OVCAR-8 ovarian
OVCAR-5 ovarian = tested on: OVCAR-5 ovarian
OVCAR-4 ovarian = tested on: OVCAR-4 ovarian
SK-OV-3 ovarian = tested on: SK-OV-3 ovarian
IGROV1 ovarian = tested on: IGROV1 ovarian
OVCAR-3 ovarian = tested on: OVCAR-3 ovarian
HS 578T breast = tested on: HS 578T breast
NCI/ADR-RES ovarian = tested on: NCI/ADR-RES ovarian

Row | Compound | growth (RPMI-8226 leukemia) | growth (OVCAR-8 ovarian) | growth (OVCAR-5 ovarian) | growth (OVCAR-4 ovarian) | growth (SK-OV-3 ovarian) | growth (IGROV1 ovarian) | growth (OVCAR-3 ovarian) | growth (HS 578T breast) | growth (NCI/ADR-RES ovarian)
1 | Clc1ccc2c(NCCCN3CCN(c4nc(-n5ccnc5)nc5ccccc45)CC3)ccnc2c1 | -48.6% (active) | 84.2% | 120% | 64.9% | 109% | 86.5% | 90.5% | 85.5% | 90.7%
2 | CC(C)(C)CC(C)(C)Nc1c(-c2ccc(-c3ccccc3)cc2)nc2cnccn12 | 68.7% | 70.2% | 88.1% | -26.5% (active) | 76.3% | 66% | 90.2% | 95.5% | 97.7%
3 | CN(C)S(=O)(=O)n1cnc([C@@H]2[C@@H]3C(=O)OC[C@@H]3C[C@]23N=CN(Cc2ccccc2)C3=O)c1 | -8.51% (active) | 107% | 96.7% | 79.6% | 107% | 113% | 105% | 100% | 102%
4 | CS(=O)(=O)c1ccc(-c2[nH]c3ccc(F)cc3c2/C=N/O)cc1 | 90.4% | 90.3% | 91.4% | 97.1% | 69.8% | 89.9% | 99.8% | 92.2% | 107%
5 | C/C(=N\NC(=O)Cn1c(-c2ccc(S(C)(=O)=O)cc2)nc2cc(Cl)ccc21)c1ccc(Cl)cc1 | 76.4% | 79.5% | 91.2% | 65.9% | 81.3% | 70.6% | 79.7% | 80.7% | 86.7%
6 | COc1ccc(Oc2nc(Nc3ccc(N4CCCCC4)nc3)ncc2NC(=O)c2cc(OC)cc(OC)c2)cc1 | 24.4% | 57% | 76.7% | 56.7% | 57.6% | 58.3% | 6.75% (active) | 44.6% | 26.1%
7 | CS(=O)(=O)c1ccc(-c2nc3cc(Cl)ccc3n2CC(=O)NO)cc1 | 90.9% | 88.3% | 100% | 87.6% | 96.4% | 88.4% | 96.1% | 93.2% | 108%
8 | Cc1cc(N(CCCNc2ccnc3cc(Cl)ccc23)Cc2ccccn2)nc(N2CCOCC2)n1 | 85.2% | 81.7% | 95.8% | 82.3% | 88.5% | 82.2% | 97.6% | 80.9% | 88.6%
9 | COc1ccc(-c2nc3sccn3c2/C=C/C(=O)c2c[nH]c3ccccc23)cc1 | 154% | 63.9% | 63.5% | 42.6% | 79.6% | 79.2% | 68.1% | 74.9% | 59.1%
10 | CN(C)CCCCNc1ccc(NCCCCN(C)C)c2c1C(=O)c1c(O)ccc(O)c1C2=O | 53.6% | – | -86% (active) | 64% | 85.6% | -84.5% (active) | 100% | 92% | -68.8% (active)
11 | Cc1nn(Cc2ccccc2)cc1C(=O)Nc1sc2c(c1C(N)=O)CCC(=O)C2 | -6.08% (active) | 20.3% | 73.8% | – | 116% | 33.5% | 9.48% (active) | 28.8% | 72%
12 | Cc1nc2ccc(C(=O)NCc3cc(C(=O)O)c(C)o3)cc2nc1C | 108% | – | 99.7% | – | 80.2% | 106% | 101% | 96.8% | 106%
13 | O=S(=O)(NCCNc1cc(-c2c(-c3cccc(O)c3)nc3sccn23)ccn1)c1ccc(Cl)cc1 | 41.1% | – | 107% | 40.4% | 75.1% | 54.1% | 64.2% | 63.9% | 87.6%
14 | C=C1C(=O)O[C@H]2[C@H]1CC/C(Cn1cc(CNCCc3c[nH]c4ccccc34)nn1)=C\CC[C@@]1(C)O[C@@H]21 | 76.5% | 92.5% | 88.8% | – | 80.9% | 68.8% | 69.4% | 92.4% | 99.9%
15 | COc1ccc(-c2cc(-c3ccc(Nc4nc(Nc5ccccc5)nc(Nc5ccc(Cl)cc5)n4)cc3)nc(N)n2)cc1 | 50.5% | 79% | 66.5% | 56.5% | 119% | 39.2% | 52.6% | – | 69.3%
16 | CCCCCCN(CCCCCC)CC(O)c1cccc2ccc(Cl)cc12 (stereo not given) | 31.2% | 93.8% | 69.3% | 70% | – | 40.8% | 63.2% | 61.2% | 66.9%
17 | C=C1c2c(C)nn(-c3ccc(O)cc3)c2N(C)C23C[C@@H]1C1(C)c4c(C)nn(-c5ccc(O)cc5)c4N(C)C(C)(C[C@H]12)C3 (stereo not given in full) | -1.11% (active) | – | 85.8% | 32.2% | 37.7% | 63.2% | 24.2% | 52.4% | 47.4%
18 | CN(C)c1ccc(-c2cc(-c3ccc(Nc4nc(Nc5ccccc5)nc(Nc5ccc(Cl)cc5)n4)cc3)nc(N)n2)cc1 | 34.1% | 51.3% | 36.6% | 49.6% | 85.4% | 39.2% | 49.5% | – | 15.5%
19 | CNC(=O)NCC1OC(n2cnc3c(NC(=O)Nc4ccccc4)ncnc32)C2OC(C)(C)OC12 (stereo not given) | 87.2% | 100% | 109% | 89.6% | 79.3% | – | 89% | 102% | 101%
